Data taken from the supplement of paper PMC6555819.

Key:
Assay in all cases: PBM binding z-score (relative to random genomic background probes); higher = stronger binding; sequences stand for … in GC…GCGATTGACAGCGTAGAATGAAGG
[1] = test system: PPARg:RXRa DBDmut IVT, anti-RXR (DBD mutation: RXRa K156A/R161A, NR concentration 270 nM, RXRa partner concentration 90 nM)
Procedure, shortened: (§1)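 Custom Agilent 4×180K protein-binding microarrays carried double-stranded probes. Their 34-nt variable regions held direct-repeat seeds, single-nucleotide variants, half-site ablations and random human genomic background sequences. Arrays were incubated 1 h with ligand-free nuclear receptor dimers in PBS pH 7.4, 2% milk, 0.02% Triton X-100, 1 mM DTT, 0.2 mg/mL BSA and 0.4 mg/ml salmon testes DNA. Antibodies against each partner (one per run) detected binding, and scanned fluorescence was regression-normalized. Binding z-scores use random background probes as reference.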

[2] = test system: PPARg:RXRa IVT, anti-PPARg (NR concentration 270 nM, RXRa partner concentration 90 nM)
Procedure, shortened: as §1

[3] = test system: PPARg DBDmut:RXRa IVT, anti-PPARg (DBD mutation: PPARg1 K132A/R137A, NR concentration 270 nM, RXRa partner concentration 90 nM)
Procedure, shortened: as §1

[4] = test system: PPARg DBDmut IVT, anti-PPARg (DBD mutation: PPARg1 K132A/R137A, NR concentration 270 nM)
Procedure, shortened: as §1

[5] = test system: PPARg homodimer (NR concentration 180 nM)
Procedure, shortened: as §1

[6] = test system: PXR:RXRa (NR concentration 270 nM, RXRa partner concentration 90 nM)
Procedure, shortened: as §1

[7] = test system: PXR homodimer (NR concentration 270 nM)
Procedure, shortened: as §1

[8] = test system: RARa:RXR (NR concentration 270 nM, RXRa partner concentration 90 nM)
Procedure, shortened: as §1

[9] = test system: RARa homodimer (NR concentration 270 nM)
Procedure, shortened: as §1

[10] = test system: RARb:RXRa (NR concentration 270 nM, RXRa partner concentration 90 nM)
Procedure, shortened: as §1

## CCTAGTTGGTCAGCAGGTCACACACCGGATATGA
[1]
  PBM binding z-score: 1.7
[2]
  PBM binding z-score: 2.95
[3]
  PBM binding z-score: -0.32
[4]
  PBM binding z-score: 0.126
[5]
  PBM binding z-score: 2.23
[6]
  PBM binding z-score: 2.42
[7]
  PBM binding z-score: 0.562
[8]
  PBM binding z-score: 3.23
[9]
  PBM binding z-score: 1.34
[10]
  PBM binding z-score: 2.75

## CAAACTAGGTCAAAGAGGTCAAAGTCCGTGCGTA
[1]
  PBM binding z-score: 8.36
[2]
  PBM binding z-score: 8.45
[3]
  PBM binding z-score: 2.17
[4]
  PBM binding z-score: 1.31
[5]
  PBM binding z-score: 5.02
[6]
  PBM binding z-score: 6.37
[7]
  PBM binding z-score: 10.5
[8]
  PBM binding z-score: 6.42
[9]
  PBM binding z-score: 2.57
[10]
  PBM binding z-score: 4.77

## TCTTGTAGATCAGCAGGTTATGAAAGCTGGCCAA
[1]
  PBM binding z-score: 1.43
[2]
  PBM binding z-score: 0.523
[3]
  PBM binding z-score: -0.144
[4]
  PBM binding z-score: 0.592
[5]
  PBM binding z-score: -0.672
[6]
  PBM binding z-score: 0.11
[7]
  PBM binding z-score: -0.253
[8]
  PBM binding z-score: 0.383
[9]
  PBM binding z-score: -0.663
[10]
  PBM binding z-score: 0.164

## CCGACTGGGGCAAGGGTACCATAACGCACAGCCA
[1]
  PBM binding z-score: 2.26
[2]
  PBM binding z-score: 3.6
[3]
  PBM binding z-score: 0.123
[4]
  PBM binding z-score: -0.113
[5]
  PBM binding z-score: 0.601
[6]
  PBM binding z-score: -0.478
[7]
  PBM binding z-score: -0.439
[8]
  PBM binding z-score: -0.197
[9]
  PBM binding z-score: -0.395
[10]
  PBM binding z-score: 0.933

## CCTGTTAGGTCAATGGTCAGCTAAAGCAGCTCGC
[1]
  PBM binding z-score: 3.49
[2]
  PBM binding z-score: 3.13
[3]
  PBM binding z-score: -0.195
[4]
  PBM binding z-score: -0.0792
[5]
  PBM binding z-score: 2.54
[6]
  PBM binding z-score: 1.43
[7]
  PBM binding z-score: 0.214
[8]
  PBM binding z-score: 2.39
[9]
  PBM binding z-score: 1.21
[10]
  PBM binding z-score: 4.14

## CCTCGGAGGACAGCAGGTCAGAGCTGTCCGCTTT
[1]
  PBM binding z-score: -0.0532
[2]
  PBM binding z-score: -0.162
[3]
  PBM binding z-score: -1.57
[4]
  PBM binding z-score: -1.57
[5]
  PBM binding z-score: 0.113
[6]
  PBM binding z-score: 0.0301
[7]
  PBM binding z-score: -0.196
[8]
  PBM binding z-score: 0.742
[9]
  PBM binding z-score: -0.236
[10]
  PBM binding z-score: 2.04

## GGAACGAGGGCAAGTTGACAGCAGAGTTTGATGG
[1]
  PBM binding z-score: 4.05
[2]
  PBM binding z-score: 3
[3]
  PBM binding z-score: -0.195
[4]
  PBM binding z-score: -0.654
[5]
  PBM binding z-score: 0.481
[6]
  PBM binding z-score: 0.693
[7]
  PBM binding z-score: 0.641
[8]
  PBM binding z-score: 0.4
[9]
  PBM binding z-score: -0.316
[10]
  PBM binding z-score: 2.51

## TCTTCTAGATCAACAGGAGGTTAAGAAAGATCGA
[1]
  PBM binding z-score: 1.93
[2]
  PBM binding z-score: 1.19
[3]
  PBM binding z-score: 1.81
[4]
  PBM binding z-score: 1.8
[5]
  PBM binding z-score: 0.382
[6]
  PBM binding z-score: 0.755
[7]
  PBM binding z-score: 0.113
[8]
  PBM binding z-score: 1.32
[9]
  PBM binding z-score: 0.555
[10]
  PBM binding z-score: 0.762

## GTACCAAGGGGAATAGGTCGTTGATGAGTAGGCG
[1]
  PBM binding z-score: -0.45
[2]
  PBM binding z-score: 0.704
[3]
  PBM binding z-score: -0.174
[4]
  PBM binding z-score: -0.377
[5]
  PBM binding z-score: 0.85
[6]
  PBM binding z-score: 0.0913
[7]
  PBM binding z-score: 0.00696
[8]
  PBM binding z-score: 0.389
[9]
  PBM binding z-score: 0.37
[10]
  PBM binding z-score: 0.516

## GATACAGGGTCAAGGCTAGAGTACGCGTATTGAT
[1]
  PBM binding z-score: 3.54
[2]
  PBM binding z-score: 3.94
[3]
  PBM binding z-score: 1.02
[4]
  PBM binding z-score: 0.742
[5]
  PBM binding z-score: 1.69
[6]
  PBM binding z-score: 3.72
[7]
  PBM binding z-score: 0.503
[8]
  PBM binding z-score: 4.37
[9]
  PBM binding z-score: 0.567
[10]
  PBM binding z-score: 4.43

## GGAACGAGGGCATTCAAGTTGATAGCATGGCGAT
[1]
  PBM binding z-score: 2.92
[2]
  PBM binding z-score: 2.13
[3]
  PBM binding z-score: -0.155
[4]
  PBM binding z-score: -0.574
[5]
  PBM binding z-score: -0.338
[6]
  PBM binding z-score: 2.92
[7]
  PBM binding z-score: 0.722
[8]
  PBM binding z-score: 0.791
[9]
  PBM binding z-score: -0.689
[10]
  PBM binding z-score: 1.9

## ACAGTCAGGTGAGTGAAGGTAACTCAGCTGGACG
[1]
  PBM binding z-score: 0.794
[2]
  PBM binding z-score: 0.82
[3]
  PBM binding z-score: -0.123
[4]
  PBM binding z-score: -0.515
[5]
  PBM binding z-score: -0.608
[6]
  PBM binding z-score: -0.47
[7]
  PBM binding z-score: -0.728
[8]
  PBM binding z-score: -0.00233
[9]
  PBM binding z-score: 0.0121
[10]
  PBM binding z-score: 0.775
